Measurements from PubChem BioAssay AID588342 (National Center for Advancing Translational Sciences (NCATS), 2011).
In all, about 360,000 compounds went through this assay and about 25,000 (6.9%) were called active. Where a call stands in place of a potency, no number is given. Roughly 9% stayed inconclusive and do not appear here. Calls follow the shape of the dose curve; as a rule, active = well fitted inhibition curve with a large enough effect; inconclusive = small, poorly fitted or top-dose-only effect; inactive = flat fitted curve, though single readings scatter. Only a selection was taken, and actives are over-represented in it overall.
Also: nearly all actives have a fitted effect of over 55% in size.
Potency is read from the fitted curve at half-maximal effect.

Each compound was assayed against Luciferin 4-monooxygenase (Photinus pyralis) (UniProt P08659) (assay: qHTS profiling assay for firefly luciferase inhibitor/activator using purifed enzyme and Km concentrations of substrates (counterscreen for miR-21 project)). Details: purified FLuc, luminescence inhibition; series mostly up to 57.5 µM.
Luciferin 4-monooxygenase (Photinus pyralis), sequence (P08659 whole entry, looked up): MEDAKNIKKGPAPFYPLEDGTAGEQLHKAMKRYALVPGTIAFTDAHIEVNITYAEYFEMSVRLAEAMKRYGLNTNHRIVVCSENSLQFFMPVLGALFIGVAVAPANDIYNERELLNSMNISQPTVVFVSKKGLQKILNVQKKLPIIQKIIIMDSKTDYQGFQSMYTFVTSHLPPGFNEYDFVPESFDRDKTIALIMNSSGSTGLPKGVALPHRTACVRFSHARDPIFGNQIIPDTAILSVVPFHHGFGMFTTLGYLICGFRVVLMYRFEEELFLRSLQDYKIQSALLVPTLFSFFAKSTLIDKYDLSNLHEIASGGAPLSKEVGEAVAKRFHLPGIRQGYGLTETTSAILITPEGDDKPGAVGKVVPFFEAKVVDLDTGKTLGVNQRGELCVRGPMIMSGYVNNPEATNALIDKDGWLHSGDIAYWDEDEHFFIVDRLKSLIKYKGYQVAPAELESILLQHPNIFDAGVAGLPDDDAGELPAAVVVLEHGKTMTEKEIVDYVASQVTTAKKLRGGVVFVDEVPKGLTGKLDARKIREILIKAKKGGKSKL
How it was run: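 Purified P. pyralis luciferase, 10 nM final, with Km-level 10 uM D-luciferin and 10 uM ATP in 50 mM Tris acetate pH 7.5, 10 mM Mg acetate, 0.01% Tween-20, 0.05% BSA; 6-point qHTS titration about 60 µM downward; luminescence read.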
In the case of `CC1=NOC(=O)/C1=C\c1ccccc1`, the Potency is reported as “inactive”.
`Cn1c(=O)nc2n(-c3ccc(Br)cc3)c3cccc(Cl)c3cc-2c1=O` was tested, and the Potency was “inactive”.
`COc1cc(OC)c(C(=O)Nc2ccc(N(C)C)cc2)cc1OC` was tested, and the Potency was 10.7 µM (active).
With `Cc1cccc(NC(=O)CSc2nnc(CNC(=O)c3cccc(C)c3)n2-c2ccccc2)c1` the Potency was “inactive”.
With `COc1ccc(OC)c(NC(=O)CSC2=Nc3ccccc3C3=NC(CC(=O)NCc4ccc(F)cc4)C(=O)N23)c1` (configuration not stated) the Potency was “inactive”.
`Cn1c(=O)c2c(ncn2CC(=O)Nc2cccc(C(F)(F)F)c2)n(C)c1=O` was tested, and the Potency was “inactive”.
In the case of `COCC(C)NS(=O)(=O)c1ccc(N2CCCCS2(=O)=O)cc1` (configuration not stated), the Potency is reported as “inactive”.
`CCCc1nc2c(c(=O)c3ccccc3n2C)c(=O)n1C1CCCCCC1` was tested, and the Potency was “inactive”.
`Cc1ccsc1C(=O)NCCc1ccco1` was tested, and the Potency was 21.3 µM (active).
For `COc1ccc(NC(=O)CN(C)C(=O)c2cc(-c3ccc(C)o3)nc3ccccc23)cc1`, the Potency was 3.38 µM (active).
With `O=C(/C=C/c1ccccc1)c1ccccc1O` the Potency was 3.38 µM (active).
In the case of `C=CCc1c(C)nc2cc(-c3ccccc3)[nH]n2c1=O`, the Potency is reported as 6.01 µM (active).
For `CCOc1ccccc1-c1cc(C(=O)N2CCOCC2)c2ccccc2n1`, the Potency was “inactive”.
`CN(C)CCCn1c(-c2ccc(Cl)cc2)csc1=Nc1ccccc1` was tested, and the Potency was “inactive”.
For `Cc1cccc(N(C(=O)Cc2cccs2)C(C(=O)NC2CCCC2)c2ccsc2)c1` (configuration not stated), the Potency was “inactive”.
With `COc1cccc(C(=O)OCC(=O)c2[nH]c(C)c(C(C)=O)c2C)c1` the Potency was “inactive”.
For `O=C(Nc1cc(C(F)(F)F)ccc1Cl)c1cc2nc(-c3ccc4c(c3)OCO4)cc(C(F)(F)F)n2n1`, the Potency was “inactive”.
With `CN(Cc1ccccc1)C(=O)c1cn(C)c2ccc(S(=O)(=O)N3CCCCC3)cc2c1=O` the Potency was “inactive”.
For `COc1cc(C(=O)NCC2(c3ccccc3)CCCC2)ccc1OC(C)C`, the Potency was “inactive”.
For `CSc1cc(C)n(-c2ccccc2C)c(=S)c1C(C)=O`, the Potency was “inactive”.
In the case of `CC(OC(=O)c1ccccc1N1C(=O)C2C3CCC(C3)C2C1=O)C(=O)c1ccccc1` (configuration not stated), the Potency is reported as “inactive”.
For `O=C(N/N=C\c1cc2c(cc1Cl)OCO2)c1ccc(Br)s1`, the Potency was “inactive”.
`CN(C(=O)Cn1nnc(-c2ccc(F)cc2)n1)C1CCS(=O)(=O)C1` (configuration not stated) was tested, and the Potency was “inactive”.
For `O=C(NC1CCN(S(=O)(=O)c2ccc(F)cc2)CC1)c1ccccc1`, the Potency was “inactive”.
For `Cc1cccc(N=Nc2c(C)[nH]n(-c3ccccc3)c2=O)c1`, the Potency was 19 µM (active).
`Cc1cc(C(=O)COC(=O)CCCN2C(=O)c3ccccc3C2=O)c(C)n1C` was tested, and the Potency was 23.9 µM (active).
`O=C(Nc1ccccc1C(=O)O)c1cc(S(=O)(=O)N2CCCCC2)cs1` was tested, and the Potency was 23.9 µM (active).
With `CCOC(=O)C1CCCN(CCSc2ccc(C)cc2)C1` (configuration not stated) the Potency was “inactive”.
For `CN(C)c1nc(-c2cccnc2)nc(-c2ccc(Cl)cc2)c1C#N`, the Potency was “inactive”.
With `Cc1ccc(NC(=O)CCCNC(=O)c2ccc(Cl)cc2)cc1S(=O)(=O)N1CCCCC1` the Potency was “inactive”.
With `CCCc1cc(=O)oc2c(C)c(OCC(=O)Nc3ccccn3)ccc12` the Potency was 1.69 µM (active).
With `O=c1c2ccccc2nc(N/N=C/c2ccccc2)n1O` the Potency was 1.51 µM (active).
With `CC(=O)Nc1ccc(NC(=O)CSc2nnnn2C2CCCCC2)cc1` the Potency was “inactive”.
In the case of `Cc1nc(NC(=O)c2cccc(Cl)c2)sc1-c1csc(Nc2cccc(Cl)c2)n1`, the Potency is reported as “inactive”.
In the case of `CCCOc1ccc(-c2nc(N)n[nH]2)cc1`, the Potency is reported as 13.5 µM (active).
`COc1ccc(C(=O)OCC(=O)Nc2cccc(C(C)=O)c2)cc1OC` was tested, and the Potency was “inactive”.
In the case of `O=C(NC(=O)N1CCOCC1)c1ccccc1`, the Potency is reported as “inactive”.
With `Cc1cc(Nc2ccccc2)n(CCC#N)n1` the Potency was “inactive”.
`CCOC(=O)c1c(CC(C)C)csc1/N=C/C1=C(O)CCCC1=O` was tested, and the Potency was “inactive”.
For `Cc1ccc(S(=O)(=O)N2CC(O)C[C@H]2C(=O)OCC(=O)Nc2ccc(N3CCOCC3)cc2)cc1C` (some centres not stated), the Potency was “inactive”.
In the case of `COc1ccc(CC(=O)Nc2ccc(C(=O)NC(C)(C)C)cc2)cc1`, the Potency is reported as “inactive”.
In the case of `CC(NC(=S)Nc1ccc(OC(F)F)cc1)c1ccc(F)cc1` (configuration not stated), the Potency is reported as “inactive”.
With `O=C(CN1C(=O)S/C(=C\c2ccccc2Cl)C1=O)NC1C=CS(=O)(=O)C1` (configuration not stated) the Potency was “inactive”.
With `Cc1cc(NC(=O)CSc2nc(=O)cc(N)n2-c2ccc(F)cc2)no1` the Potency was “inactive”.
With `CC(OC(=O)c1cc2ccccc2o1)C(=O)Nc1ccc(N2CCOCC2)cc1` (configuration not stated) the Potency was “inactive”.
In the case of `O=C(NCc1ccccc1)c1cc(-c2cccc(Cl)c2)on1`, the Potency is reported as “inactive”.
For `Cc1nc(C(=O)Nc2ccc(Cl)cc2)sc1C1(C)CC(c2ccccc2)=NO1` (configuration not stated), the Potency was “inactive”.
For `COc1ccccc1CN1CCC(CNC(=O)c2cnn(-c3cccc(Cl)c3)c2C2CCN(C(=O)OC(C)(C)C)CC2)CC1`, the Potency was “inactive”.
For `COC(=O)C(NC(C)=O)(Nc1nc2c(s1)CCCC2)C(F)(F)F` (configuration not stated), the Potency was “inactive”.
For `CCn1c2ccccc2c2nnc(N3CCN(c4cc(C)ccc4C)CC3)nc21`, the Potency was “inactive”.
For `CCc1ccccc1NS(=O)(=O)c1ccc2nc(-c3ccccc3)[nH]c2c1`, the Potency was “inactive”.
For `CCOc1cccc(/C=C/c2ccc3ccccc3n2)c1OC(C)=O`, the Potency was 7.57 µM (active).
`O=C(NC1CC(=O)N(c2ccc(F)cc2)C1)c1cccs1` (configuration not stated) was tested, and the Potency was “inactive”.
In the case of `CC(C)C(=O)Nc1c(O)c2ccccc2[nH]c1=O`, the Potency is reported as “inactive”.
For `CC1=C(C(=O)N2CCN(c3cccc(C(F)(F)F)c3)CC2)C2(CCCCC2)OC1=O`, the Potency was “inactive”.
With `Cc1ccc(Nc2nc(-c3sc(NC(=O)c4ccccc4)nc3C)cs2)cc1` the Potency was 12 µM (active).
In the case of `O=C(c1c(Cl)cccc1Cl)N1CCN(c2cccc3[nH]ccc23)CC1`, the Potency is reported as “inactive”.
`CCOC(=O)c1cnc(SCC(=O)NCc2ccco2)nc1N` was tested, and the Potency was “inactive”.
`Cc1ccc(N2CC(C(=O)Nc3ccc(N(C)C)cc3)CC2=O)cc1Cl` (configuration not stated) was tested, and the Potency was “inactive”.
In the case of `Cc1ccc(-c2nn3c(=O)cc(CN4CCN(C(=O)Nc5cccc(C(F)(F)F)c5)CC4)nc3s2)cc1`, the Potency is reported as “inactive”.
`Cc1sc(NC(=O)c2ccc3ncsc3c2)c(C(N)=O)c1C` was tested, and the Potency was 1.07 µM (active).
With `Cc1ccc(C)c(N2CCN(C(c3ccccc3)c3nnc(-c4ccccc4)o3)CC2)c1` (configuration not stated) the Potency was “inactive”.
`COC(=O)c1cc(NC(=O)C2C3C=CC(C3)C2C(=O)O)cc(C(=O)OC)c1` (configuration not stated) was tested, and the Potency was “inactive”.
With `Cc1ccc2c(c1)N(CC(=O)N1CCOCC1)C(=O)CO2` the Potency was “inactive”.
`CC1Cc2ccccc2N1C(=O)CSc1nnc(C2CC2)n1C` (configuration not stated) was tested, and the Potency was “inactive”.
In the case of `CC(=O)Nc1ccc(NC(=O)C2CCCN(S(=O)(=O)c3ccc4c(c3)CCCC(=O)N4)C2)cc1` (configuration not stated), the Potency is reported as “inactive”.
`CCCC(=O)Nc1cccc(-c2cn3ccsc3n2)c1` was tested, and the Potency was 21.3 µM (active).
`COc1ccc(-c2nc3scc(CCNS(=O)(=O)c4cc(F)ccc4OC)n3n2)cc1OC` was tested, and the Potency was “inactive”.
With `Cc1cccc(NC(=O)c2ccc(F)c(S(=O)(=O)N(C)C3CCCCC3)c2)c1` the Potency was “inactive”.
With `CC1(C)C(c2cccs2)=[N+]([O-])C2(CCCCC2=O)N1O` (configuration not stated) the Potency was “inactive”.
In the case of `Cc1nc2ccn(Cc3cccs3)c(=O)c2cc1C(=O)NCc1ccc(Cl)cc1`, the Potency is reported as “inactive”.
With `NS(=O)(=O)c1ccc(NC(=S)N2CCCC2)cc1` the Potency was “inactive”.
With `COc1ccc(-n2cnnc2SCC(=O)Nc2cccc(S(N)(=O)=O)c2)cc1` the Potency was “inactive”.
For `CCc1ccccc1NC(=O)Cc1cn(C)c2ccccc12`, the Potency was “inactive”.
For `Cc1csc2nc(COC(=O)c3ccc(NC(=O)COc4ccccc4F)cc3)cc(=O)n12`, the Potency was “inactive”.
For `COc1ccc(-c2nn(CC(=O)Nc3ccccc3F)c3c2cnc2ccc(F)cc23)cc1`, the Potency was “inactive”.
`O=C(COC(=O)C1CC2CCCC(C1)C2=O)NC(=O)c1ccccc1` (configuration not stated) was tested, and the Potency was “inactive”.
In the case of `CCOC(=O)c1c(C)n(S(=O)(=O)c2ccc(C)cc2C)c2ccc(NS(=O)(=O)c3ccc(C)cc3C)cc12`, the Potency is reported as “inactive”.
For `Cn1nc(C(C)(C)C)c(NC(=O)c2sccc2Cl)c1C(C)(C)C`, the Potency was “inactive”.
`O=C(Nc1ccccc1)/C(=C\c1ccco1)NC(=O)c1ccco1` was tested, and the Potency was “inactive”.
For `O=C(Cn1ncc2c3ccccc3n(Cc3ccccc3)c2c1=O)NCCCN1CCOCC1`, the Potency was “inactive”.
In the case of `COc1ccc([N+](=O)[O-])cc1NC(=O)CCc1ccccc1`, the Potency is reported as “inactive”.
In the case of `CCOc1ccc(CNC(=O)c2cccc(Nc3nc4ccccc4n4nnnc34)c2)cc1OC`, the Potency is reported as “inactive”.
`Oc1ccc(-c2nncn2-c2ccccc2)cc1` was tested, and the Potency was “inactive”.
With `COc1cccc(NC(=O)CN(C)C(=O)CSC(=S)N2CCCC2)c1` the Potency was “inactive”.
In the case of `O=C(CCSc1ccccc1)N1CCN(c2ccccc2F)CC1`, the Potency is reported as 10.7 µM (active).
`Cc1c(CNC2CCCCC2)c(C(=O)O)c(C)n1Cc1cccc(Cl)c1` was tested, and the Potency was “inactive”.
In the case of `Cc1c(C(=O)Nc2ccccn2)oc2ccc(Br)cc12`, the Potency is reported as 2.13 µM (active).
`C/C(N)=C(/C#N)C(=O)COC(=O)C1CCN(C(=O)c2ccc(Cl)cc2)CC1` was tested, and the Potency was “inactive”.
With `COc1ccc(/C=C2\SC(=S)N(CCC(=O)Nc3cccc(C(=O)O)c3)C2=O)cc1OC` the Potency was 6.75 µM (active).
`COc1ccc(CCc2nc(-c3cccs3)no2)cc1` was tested, and the Potency was 19 µM (active).
In the case of `COCCn1cnc2c1c(=O)n(CC(=O)NN)c(=O)n2Cc1ccccc1`, the Potency is reported as “inactive”.
With `CC(=O)c1c(Nc2ccccc2)sc(C(=O)c2ccccc2)c1C` the Potency was “inactive”.
For `CC1(NC(=O)CCS(=O)(=O)c2ccc(Cl)cc2)CCS(=O)(=O)C1` (configuration not stated), the Potency was “inactive”.
For `CN(C(=O)CCn1c(=S)oc2ccccc21)C1CCCCC1`, the Potency was “inactive”.
For `COc1ccc(NC(=O)Cn2c(=O)n(CCC(C)C)c(=O)c3cccnc32)cc1Cl`, the Potency was “inactive”.
With `COC(=O)c1cc(NC(=O)CCS(=O)(=O)c2cc(Br)cc3c2N(C(=O)C2CC2)CC3)cc(C(=O)OC)c1` the Potency was “inactive”.
For `CCCC(=O)Nc1ccc(C(=O)N/N=C/c2ccc[nH]2)cc1`, the Potency was “inactive”.
For `Cc1cc(C(=O)N/N=C/c2ccc(O)c([N+](=O)[O-])c2)c(C)n1-c1ccc(F)cc1`, the Potency was 2.39 µM (active).
In the case of `Cc1cc(Br)ccc1NC(=S)NC1CCCC1`, the Potency is reported as “inactive”.
For `Cc1ccc(S(=O)(=O)NCCNC(C)c2ccc(Br)cc2)cc1` (configuration not stated), the Potency was “inactive”.
For `CN(C(=O)CSc1nc(C2CC2)nc2ccccc12)c1nc(-c2ccccc2)cs1`, the Potency was “inactive”.
